Hits are enriched below; roughly 3% of the tested compounds scored in any of these assays.
ABHD5 PLIN5 PPI – ABHD5-PLIN5 protein interaction inhibition; Q00G26+Q8WTS1; Split G. princeps luciferase complementation, luminescence, 4 h; inhibition, % at 4 µM; actives 0.78% (n = 360,000);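 active = inhibition above the mean inhibition across every tested compound plus 3 SD, cut at about 22% in these data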;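 also: 0% = DMSO only wells and the 100% control is not disclosed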
Target sequence (Q00G26 whole entry, looked up): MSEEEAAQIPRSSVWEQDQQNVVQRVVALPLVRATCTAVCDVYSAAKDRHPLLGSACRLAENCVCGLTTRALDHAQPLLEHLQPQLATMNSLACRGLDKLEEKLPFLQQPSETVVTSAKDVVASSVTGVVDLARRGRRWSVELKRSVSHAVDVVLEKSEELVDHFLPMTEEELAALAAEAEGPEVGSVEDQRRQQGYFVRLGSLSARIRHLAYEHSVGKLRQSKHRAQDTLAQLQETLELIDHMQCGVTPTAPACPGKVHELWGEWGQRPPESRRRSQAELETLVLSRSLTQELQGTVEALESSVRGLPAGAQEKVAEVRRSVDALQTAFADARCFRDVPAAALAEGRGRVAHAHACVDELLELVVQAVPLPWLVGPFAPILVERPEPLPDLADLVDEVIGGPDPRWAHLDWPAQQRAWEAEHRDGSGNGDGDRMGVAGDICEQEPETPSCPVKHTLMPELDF
Target sequence (Q8WTS1 whole entry, looked up): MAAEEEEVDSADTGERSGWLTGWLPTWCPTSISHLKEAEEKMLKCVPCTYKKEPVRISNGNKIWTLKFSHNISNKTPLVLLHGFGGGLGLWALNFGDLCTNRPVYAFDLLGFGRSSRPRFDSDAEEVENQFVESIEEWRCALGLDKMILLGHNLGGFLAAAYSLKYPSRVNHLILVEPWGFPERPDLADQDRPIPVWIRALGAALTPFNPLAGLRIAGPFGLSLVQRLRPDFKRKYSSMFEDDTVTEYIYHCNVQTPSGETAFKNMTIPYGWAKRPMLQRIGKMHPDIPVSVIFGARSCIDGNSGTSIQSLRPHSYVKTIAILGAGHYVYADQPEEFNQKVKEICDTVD
KKLEB cytotox – reduces viability of KKLEB cystic fibrosis airway cells; KKLEB CF airway cells viability, ATPlite luminescence, overnight; stronger effect = lower value; cells stimulated with P. aeruginosa culture filtrate; activity change (cytotoxicity), % at 5 µM; actives 0.36% (n = 360,000); AID 602141;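 active = corrected activity change at or below -50% at 5 µM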
Peg3 prom inh – inhibitors of Peg3 promoter | HeLa PEG-Prom luciferase reporter, luminescence, overnight | actives 1.7% (n = 360,000) | inhibition, % at 20 µM;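 active = inhibition of at least 50% at 20 µM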
TRPM1 prom inh – inhibitors of MITF-driven TRPM1 promoter in melanoma cells; actives 0.83% (n = 330,000); inhibition, % at 12.5 µM; AID 488899; SK-MEL-5 TRPM1 promoter luciferase, 24 h;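 active = mean inhibition across replicates of 60% or more, whatever share of single replicates reaches that level; inconclusive = some that reach 60%, reason not given; inactive = mean inhibition across replicates below 60%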
HIF-2a block – blocks HIF-2a reporter activity; 786-0 RCC cells HIF-2a reporter, luciferase luminescence, overnight; inhibition, % at 18.8 µM; actives 0.72% (n = 360,000);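 active = inhibition of the luminescence signal of 40% or more relative to plate controls, in a single-dose primary screen at 18.75 µM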
CF NFkB block – cystic fibrosis NF-kB activation inhibition; KKLEB NF-kB-GFP reporter, PAF-induced, GFP fluorescence overnight; inhibition, % at 5 µM; actives 0.86% (n = 360,000);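 active = at least 50% inhibition at 5 µM, scaled per plate between neutral and stimulator controls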;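 also: PAF is a Pseudomonas aeruginosa culture filtrate used as stimulus; plate controls were PAF-stimulated DMSO wells for no effect and unstimulated DMSO wells for full effect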
An asterisk follows results filed as active; ? = inconclusive; nt = not tested or not shown.

SMILES	ABHD5 PLIN5 PPI	KKLEB cytotox	Peg3 prom inh	TRPM1 prom inh	HIF-2a block	CF NFkB block
CN1CCN(CC(O)COc2ccc(C34CC5CC(CC(C5)C3)C4)cc2)CC1 (stereo unspecified)	17	-34	105*	14	-20	25
CC[C@]12c3[nH]c4ccccc4c3CCN1C(=O)C(CC(=O)NCCC1=CCCCC1)C[C@@H]2C(=O)N1CCN(C(=O)C2CC2)CC1 (stereo partly specified)	-1	7	-18	6	-6	-5
COc1ccc(-c2cnc(N)nc2-c2ccc(OCc3ccccc3)cc2O)cc1	-5	-7	0	2	10	27
Cc1ccc(NC(=O)c2ncn(CCCNCCCN3CCCC3=O)n2)cc1C	-3	2	-4	14	4	-9
CC(OC(=O)Cn1cnc2c1c(=O)n(C)c(=O)n2C)C(=O)NC1(C#N)CCCCC1 (stereo unspecified)	-2	-1	3	-13	4	1
COC(=O)c1ccc(/C=C2/SC(=S)N(CCCC(=O)Nc3ccc(O)cc3)C2=O)cc1	1	-8	84*	15	58*	28
COc1cc(-c2nc(C(=O)NCC3CCCO3)cc3c2[nH]c2ccccc23)cc(OC)c1OC (stereo unspecified)	-5	3	57*	11	-77	10
COc1cc(NC(=O)c2ccccc2)ccc1NC(=O)c1cc2ccccc2o1	-1	-15	29	-10	-4	27
COc1ccc(NC(=O)c2c(Nc3ccccc3)sc(C(=O)c3ccc(F)cc3)c2N)cc1	3	-53*	30	53	-16	41
COc1ccc(CNC(=O)C(c2cccs2)N(Cc2ccco2)C(=O)Cc2cccs2)cc1 (stereo unspecified)	8	-10	57*	-7	5	4
O=c1[nH]c(/C(Cl)=C/c2cc(Cl)ccc2O)nc2cc(Cl)ccc12	2	-53*	21	-5	-93	17
CCN1CCN(/C=N/c2nc3c(s2)CCCC3)CC1	-8	4	55*	?	20	-1
COc1ccc(-c2cc(-c3ccc(C)cc3)nc(SCc3nnc(-c4ccccc4)o3)c2C#N)cc1OC	-2	-70*	38	-3	12	46
C[N+]1(C)CC[C@H](OC(=O)[C@@](O)(c2ccccc2)C2CCCC2)C1	0	-67*	-4	0	-9	-26
COc1cccc(NC(=O)C2CCCN2C(=O)Nc2cccc(F)c2)c1 (stereo unspecified)	11	-5	67*	11	12	20
CCn1c(=O)c(C(=O)Nc2nc3ccccc3[nH]2)c(O)c2ccccc21	1	-90*	22	19	32	89*
CC(C)N(C(=O)[C@H]1C[C@H](CC(=O)NCCCN(C)C)C(=O)N2CCc3c([nH]c4cc(-c5ccco5)ccc34)[C@]12C)C(C)C	19	-15	91*	73*	-30	40
O=C(Nc1nc(-c2ccccn2)cs1)c1ccccc1-n1cnnn1	-2	-16	33	65*	-22	15
COCCn1c(C)cc(C2=NNC(=Nc3ccc(Cl)cc3Cl)SC2)c1C	-5	1	-3	13	7	3
CCOC(=O)N1CCC2(CC1)NC(=O)c1ccccc1N2	-8	-2	-7	nt	2	-35
O=C(CSc1ncn[nH]1)NCc1ccccc1Cl	-10	-3	-1	-2	-15	1
N=c1c(C(=O)NCc2ccco2)cc2c(=O)n3ccccc3nc2n1Cc1ccccc1	21	3	-2	-5	-1	-2
CCNC(=O)C1(C)CCN(C(=O)c2ccccc2OC)C1 (stereo unspecified)	2	8	-2	nt	11	-6
O=C(CCCOc1ccc(Cl)cc1Cl)N/N=C/c1ccccc1O	-3	8	52*	22	-2	-11
Cc1cc(C)cc(COc2ccc3c(C)c(CC(=O)O)c(=O)oc3c2C)c1	6	0	-11	-14	-27	11
SMILES	ABHD5 PLIN5 PPI	KKLEB cytotox	Peg3 prom inh	TRPM1 prom inh	HIF-2a block	CF NFkB block
CCn1c2ccccc2c2cc(NC(=O)COC(=O)c3ccc(O)cc3)ccc21	-2	12	-8	10	-3	-20
CCn1c(=N)n(CC(=O)c2ccc(OC)cc2)c2ccccc21	2	7	-28	-9	-42	-15
COc1cc(/C=C2/C(=O)CNC2=O)ccc1O	0	15	10	1	19	5
CCN(c1ccccc1)S(=O)(=O)c1ccc(Cl)c(NC(=O)CN(C)Cc2cccc(F)c2)c1	-10	-3	21	13	17	11
O=C(CCN1C(=O)/C(=C/c2ccccc2Cl)SC1=S)N1CCOCC1	-1	-11	76*	18	-15	72*
CCOc1ccc2[nH]c3c(NCCO)ncnc3c2c1	-2	-2	-39	-13	-122	21
Nc1c2c(=O)[nH]c(O)cc2nn1-c1ccccc1	-24	-2	0	10	2	0
Cc1cc(C)cc(SCc2noc(C(=O)NCCN(C)C)c2C(=O)NCCN(C)C)c1	1	-5	2	8	3	-9
CCC(Sc1nc2ccncc2[nH]1)C(=O)Nc1ccc(C)c(Cl)c1 (stereo unspecified)	-3	0	85*	14	11	-9
CCOC(=O)C1(CCOc2ccccc2)CCN(Cc2cccc(OC)c2O)CC1	1	3	7	9	-1	-24
CC(=O)c1cccc(NC(=O)c2cccc3c(-c4cccc(C(N)=O)c4)coc23)c1	5	-8	98*	nt	-173	-70
Cc1cccc(C(=O)N2CCN(Cc3nc4sc5c(c4c(=O)[nH]3)CCCC5)CC2)c1	-2	2	26	8	15	12
COc1ccc(CCN2CC(C(=O)NC3CCOCC3)CCC2=O)cc1 (stereo unspecified)	0	-2	12	1	-8	0
NS(=O)(=O)c1cc(C(=O)O)cc(N2CCCC2)c1Oc1ccccc1	4	19	8	20	2	-8
CC1CCN(c2nc(-c3ccco3)c3c(c2C#N)CC(C)(C)OC3)CC1	23*	6	2	-11	4	-9
Cc1cc(CNCCN(C)C)c(C)n1-c1cc(S(=O)(=O)N2CCOCC2)ccc1N1CCCC1	-4	21	2	0	2	-20
O=C(O)c1ccccc1C(=O)c1ccc(-c2ccccc2)cc1	0	15	-105	-8	-143	-8
O=C(NC(c1ccc(Cl)cc1)c1cc(Cl)c2cccnc2c1O)c1cccnc1 (stereo unspecified)	4	-4	66*	41	20	-12

High-throughput results (PubChem)
